Reference: article PMC5540273 (PLoS ONE, 2017)

What was measured:
Conditions in all cases: concentration: 1 μM,replicates: in singlicate; n = 1
[1] = tested on: DYRK1B
[2] = tested on: DYRK2
[3] = tested on: EGFR
[4] = tested on: EIF2AK1
[5] = tested on: EPHA1
[6] = tested on: EPHA2
[7] = tested on: EPHA3
[8] = tested on: EPHA4
[9] = tested on: EPHA5
[10] = tested on: EPHA6
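Also: KINOMEscan kinase panel screen.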

Row | SMILES | %Inh [1] [%] | %Inh [2] [%] | %Inh [3] [%] | %Inh [4] [%] | %Inh [5] [%] | %Inh [6] [%] | %Inh [7] [%] | %Inh [8] [%] | %Inh [9] [%] | %Inh [10] [%]
1 | CC(C)N1C(=O)Cc2cc(Nc3ncc(C(F)(F)F)c(NCc4cccc(S(C)(=O)=O)c4)n3)ccc21 | 38 | 19 | 0 | 0 | 4 | 0 | 9 | 1 | 3 | 3
2 | CNC(=O)c1ccccc1Sc1ccc2c(/C=C/c3ccccn3)n[nH]c2c1 | 0 | 0 |  | 6 | 12 | 9 | 0 | 0 | 0 | 0
3 | CCN(CC)CCCCNc1ncc2cc(-c3c(Cl)cccc3Cl)c(NC(=O)NC(C)(C)C)nc2n1 | 1 | 0 |  | 46 | 99.6 | 99.6 | 99.4 | 91.5 | 95.9 | 95.6
4 | CCn1c(-c2nonc2N)nc2c(C#CC(C)(C)O)nc(OCCN)cc21.Cl.Cl [GSK902056] | 4 | 0 | 24 | 8 | 19 | 19 | 21 | 15 | 0 | 11
5 | C[C@H]1Oc2cc(cnc2N)-c2c(nn(C)c2C#N)CN(C)C(=O)c2ccc(F)cc21 | 6 | 0 | 9 | 0 | 53 | 48 | 0 | 1 | 24 | 33
6 | NC(=O)c1cc(-c2ccccc2)cc2c(C3CCNCC3)c[nH]c12 [GSK301362] | 45 | 23 | 25 | 0 | 18 | 10 | 0 | 6 | 0 | 3
7 | Cl.Cl.NC[C@H](Cc1ccc(C(F)(F)F)cc1)NC(=O)c1cc(Br)c(-c2ccnc3[nH]ccc23)s1 [GSK1487252] | 41 | 33 | 30 | 0 | 26 | 14 | 0 | 19 | 0 | 29
8 | O=C(NCCCN1CCOC1=O)c1cnc(NCc2cc(Cl)ccc2Cl)nc1NC1CCCC1 | 21 | 0 | 0 | 0 | 12 | 25 | 0 | 14 | 17 | 28
9 | Cc1ccc2c(-c3ccncc3)c(-c3ccc(F)cc3)nn2c1.Cl [GW461484] | 4 | 9 | 43 | 0 | 10 | 8 | 13 | 0 | 0 | 5
10 | Cc1cc2cn[nH]c2cc1-c1cccc2c(N)c(C(N)=O)nnc12 | 0 | 23 | 56 | 26 | 17 | 0 | 0 | 8 | 89 | 0
11 | C[C@@H](Oc1cc(-c2cnn(C3CCNCC3)c2)cnc1N)c1c(Cl)ccc(F)c1Cl | 0 | 30 | 0 | 14 | 93.5 | 82 | 37 | 49 | 51 | 90.2
12 | Cc1n[nH]c2ccc(-c3cc(OC[C@@H](N)Cc4ccccc4)cnc3-c3ccoc3)cc12.O=C(O)C(F)(F)F.O=C(O)C(F)(F)F [GSK507358] | 49 | 40 | 87 | 0 | 5 | 0 | 43 | 0 | 0 | 4
13 | Cc1ccc(-n2nc(C(C)(C)C)cc2NC(=O)Nc2ccc(OCCN3CCOCC3)c3ccccc23)cc1 [GW839464] | 100 | 14 | 33 | 0 | 52 |  |  | 6 | 0 | 23
14 | O=C(NCCNc1ccnc(NCc2ccc(F)cc2)n1)c1cc2ccccc2s1 [GSK1379944] | 0 | 0 | 23 | 0 | 10 | 17 | 0 | 22 | 0 | 19
